Data as given in the supplement of paper PMC11732987, “Enantioselective OTUD7B fragment discovery through chemoproteomics screening and high-throughput optimisation” (Communications Chemistry, 2025).

Columns and labels:
Assay in all cases: log2 ratio of Biotin-Ahx-Ub-VS probe labelling (fragment/DMSO); higher = less target engagement (more negative = stronger competition), active = hit call of the paper (q ≤ 0.05, log2 ratio ≤ -1)
Conditions in all cases: compound concentration: 200 uM; treatment time: 3 h
USP9X = USP9X (UniProt Q93008)
How it was run: (§1)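 Fragment (200 µM) or vehicle was incubated for 3 h with triplicate HEK293T lysate samples of 495 µg, which were then treated with Biotin-Ahx-Ub-VS at 0.5 µM final for 1 h. Labelled DUBs were enriched on NeutrAvidin, digested with LysC and trypsin, and analysed by diaPASEF LC-MS/MS. Values are average log2 fragment/vehicle ratios from an unpaired t-test on global-median-normalised Spectronaut label-free quantities, using proteins with ≥2 unique peptides.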

UniProt O00487 = target: UniProt O00487
How it was run: as §1

UniProt O00507 = target: UniProt O00507
How it was run: as §1

UniProt P51784 = target: UniProt P51784
How it was run: as §1

UniProt Q5T2D3 = target: T1, UniProt Q5T2D3
T1 sequence (whole entry): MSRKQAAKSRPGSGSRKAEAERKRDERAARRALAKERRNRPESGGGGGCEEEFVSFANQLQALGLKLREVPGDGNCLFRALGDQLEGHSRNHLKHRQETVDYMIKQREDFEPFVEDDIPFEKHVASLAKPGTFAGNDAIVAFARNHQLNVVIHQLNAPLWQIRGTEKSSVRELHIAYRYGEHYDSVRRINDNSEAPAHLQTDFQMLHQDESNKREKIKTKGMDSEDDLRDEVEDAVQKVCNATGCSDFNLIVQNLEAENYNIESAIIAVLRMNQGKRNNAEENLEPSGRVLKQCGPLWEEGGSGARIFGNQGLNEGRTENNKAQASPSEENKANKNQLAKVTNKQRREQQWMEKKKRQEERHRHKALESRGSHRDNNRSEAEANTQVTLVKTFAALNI
How it was run: as §1

UniProt Q8TE49 = target: T2, UniProt Q8TE49
T2 sequence (whole entry): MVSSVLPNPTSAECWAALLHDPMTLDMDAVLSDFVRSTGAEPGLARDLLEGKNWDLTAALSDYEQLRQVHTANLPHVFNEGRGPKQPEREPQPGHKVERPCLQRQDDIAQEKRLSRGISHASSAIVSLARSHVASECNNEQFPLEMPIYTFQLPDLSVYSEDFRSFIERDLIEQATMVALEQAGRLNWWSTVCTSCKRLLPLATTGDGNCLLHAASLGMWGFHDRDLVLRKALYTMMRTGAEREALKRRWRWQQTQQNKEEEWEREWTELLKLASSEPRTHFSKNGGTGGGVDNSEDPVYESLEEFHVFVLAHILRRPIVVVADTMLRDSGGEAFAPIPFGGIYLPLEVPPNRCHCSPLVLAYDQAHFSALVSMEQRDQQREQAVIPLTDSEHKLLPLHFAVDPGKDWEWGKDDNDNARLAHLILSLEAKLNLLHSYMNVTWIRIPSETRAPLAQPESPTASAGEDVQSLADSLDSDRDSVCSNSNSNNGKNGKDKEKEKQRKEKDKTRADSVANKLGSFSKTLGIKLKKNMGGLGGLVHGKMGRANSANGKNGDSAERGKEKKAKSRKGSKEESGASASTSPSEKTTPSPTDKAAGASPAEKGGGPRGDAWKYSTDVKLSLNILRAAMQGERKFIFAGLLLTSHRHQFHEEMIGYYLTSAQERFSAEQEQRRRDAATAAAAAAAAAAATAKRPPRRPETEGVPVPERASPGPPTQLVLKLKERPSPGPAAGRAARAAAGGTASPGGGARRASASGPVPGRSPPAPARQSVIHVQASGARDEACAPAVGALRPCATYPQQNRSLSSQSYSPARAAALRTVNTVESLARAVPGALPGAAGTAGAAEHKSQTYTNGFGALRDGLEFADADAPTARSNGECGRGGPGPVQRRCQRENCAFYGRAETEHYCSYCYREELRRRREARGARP
How it was run: as §1

UniProt Q9P2H5 = target: T3, UniProt Q9P2H5
T3 sequence (whole entry): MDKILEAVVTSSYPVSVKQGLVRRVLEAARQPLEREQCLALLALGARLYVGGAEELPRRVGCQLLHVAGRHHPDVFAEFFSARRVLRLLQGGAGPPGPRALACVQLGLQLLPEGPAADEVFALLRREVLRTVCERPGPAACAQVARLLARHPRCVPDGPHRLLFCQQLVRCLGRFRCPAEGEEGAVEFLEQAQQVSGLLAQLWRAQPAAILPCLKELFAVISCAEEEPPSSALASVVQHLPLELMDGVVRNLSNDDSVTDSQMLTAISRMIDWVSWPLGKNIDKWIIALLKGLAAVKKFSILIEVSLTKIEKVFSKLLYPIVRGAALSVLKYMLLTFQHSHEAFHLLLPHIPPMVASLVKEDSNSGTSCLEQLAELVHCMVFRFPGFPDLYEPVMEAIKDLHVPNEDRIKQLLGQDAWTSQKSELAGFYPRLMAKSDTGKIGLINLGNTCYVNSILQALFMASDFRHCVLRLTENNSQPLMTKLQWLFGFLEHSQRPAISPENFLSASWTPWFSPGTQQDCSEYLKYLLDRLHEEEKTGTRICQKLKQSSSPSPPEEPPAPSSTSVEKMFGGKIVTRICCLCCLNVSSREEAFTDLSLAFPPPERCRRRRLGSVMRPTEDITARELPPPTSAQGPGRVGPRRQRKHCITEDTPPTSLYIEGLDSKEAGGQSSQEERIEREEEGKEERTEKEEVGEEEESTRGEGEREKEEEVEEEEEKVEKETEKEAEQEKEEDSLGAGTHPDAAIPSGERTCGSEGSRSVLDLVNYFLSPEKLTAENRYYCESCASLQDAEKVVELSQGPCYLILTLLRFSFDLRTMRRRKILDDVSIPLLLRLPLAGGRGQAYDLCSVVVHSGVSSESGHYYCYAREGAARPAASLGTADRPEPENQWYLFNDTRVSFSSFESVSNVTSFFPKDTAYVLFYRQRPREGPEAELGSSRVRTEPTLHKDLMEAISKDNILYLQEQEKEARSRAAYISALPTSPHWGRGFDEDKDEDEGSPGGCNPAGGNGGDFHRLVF
How it was run: as §1

UniProt Q9UGI0 = target: T4, UniProt Q9UGI0
T4 sequence (whole entry): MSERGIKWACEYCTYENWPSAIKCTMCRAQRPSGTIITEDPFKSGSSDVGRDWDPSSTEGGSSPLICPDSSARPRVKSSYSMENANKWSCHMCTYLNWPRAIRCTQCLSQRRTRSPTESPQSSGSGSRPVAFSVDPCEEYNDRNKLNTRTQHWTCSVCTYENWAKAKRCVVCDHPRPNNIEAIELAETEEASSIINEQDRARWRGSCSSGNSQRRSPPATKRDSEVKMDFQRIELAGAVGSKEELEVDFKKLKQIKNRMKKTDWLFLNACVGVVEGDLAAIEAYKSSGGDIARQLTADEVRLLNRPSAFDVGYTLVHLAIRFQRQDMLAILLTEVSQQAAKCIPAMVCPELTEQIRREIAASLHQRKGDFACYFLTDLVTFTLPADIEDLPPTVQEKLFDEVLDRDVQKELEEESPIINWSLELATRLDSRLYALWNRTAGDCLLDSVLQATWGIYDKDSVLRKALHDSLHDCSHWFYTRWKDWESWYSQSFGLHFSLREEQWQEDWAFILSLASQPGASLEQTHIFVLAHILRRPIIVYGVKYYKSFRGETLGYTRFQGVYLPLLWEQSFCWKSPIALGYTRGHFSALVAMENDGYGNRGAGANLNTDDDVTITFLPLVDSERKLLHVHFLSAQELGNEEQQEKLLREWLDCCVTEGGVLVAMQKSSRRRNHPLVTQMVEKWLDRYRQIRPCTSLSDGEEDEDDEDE
How it was run: as §1

YOD1 = target: T5, YOD1 (UniProt Q5VVQ6)
T5 sequence (whole entry): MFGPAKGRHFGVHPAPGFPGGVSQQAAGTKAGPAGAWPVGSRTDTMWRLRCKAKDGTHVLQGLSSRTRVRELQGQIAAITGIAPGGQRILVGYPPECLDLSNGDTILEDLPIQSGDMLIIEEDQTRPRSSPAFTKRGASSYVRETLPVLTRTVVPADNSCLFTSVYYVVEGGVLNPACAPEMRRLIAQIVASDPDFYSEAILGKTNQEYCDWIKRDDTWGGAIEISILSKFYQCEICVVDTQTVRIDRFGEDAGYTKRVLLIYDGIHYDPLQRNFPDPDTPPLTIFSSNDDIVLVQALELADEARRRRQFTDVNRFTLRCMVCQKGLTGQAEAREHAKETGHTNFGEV
How it was run: as §1

Measured: log2 ratio of Biotin-Ahx-Ub-VS probe labelling

UniProt O00487, sequence (O00487 whole entry): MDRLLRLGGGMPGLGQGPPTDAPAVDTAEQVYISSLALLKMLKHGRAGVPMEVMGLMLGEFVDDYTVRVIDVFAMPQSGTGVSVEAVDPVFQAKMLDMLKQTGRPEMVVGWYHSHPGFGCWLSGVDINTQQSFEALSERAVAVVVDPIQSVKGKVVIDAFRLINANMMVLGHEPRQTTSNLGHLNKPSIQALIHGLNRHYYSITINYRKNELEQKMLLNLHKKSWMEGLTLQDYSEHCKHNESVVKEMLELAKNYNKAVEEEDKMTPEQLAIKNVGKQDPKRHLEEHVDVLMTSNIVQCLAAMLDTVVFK
USP9X, sequence (Q93008 whole entry, the tested form may be a part): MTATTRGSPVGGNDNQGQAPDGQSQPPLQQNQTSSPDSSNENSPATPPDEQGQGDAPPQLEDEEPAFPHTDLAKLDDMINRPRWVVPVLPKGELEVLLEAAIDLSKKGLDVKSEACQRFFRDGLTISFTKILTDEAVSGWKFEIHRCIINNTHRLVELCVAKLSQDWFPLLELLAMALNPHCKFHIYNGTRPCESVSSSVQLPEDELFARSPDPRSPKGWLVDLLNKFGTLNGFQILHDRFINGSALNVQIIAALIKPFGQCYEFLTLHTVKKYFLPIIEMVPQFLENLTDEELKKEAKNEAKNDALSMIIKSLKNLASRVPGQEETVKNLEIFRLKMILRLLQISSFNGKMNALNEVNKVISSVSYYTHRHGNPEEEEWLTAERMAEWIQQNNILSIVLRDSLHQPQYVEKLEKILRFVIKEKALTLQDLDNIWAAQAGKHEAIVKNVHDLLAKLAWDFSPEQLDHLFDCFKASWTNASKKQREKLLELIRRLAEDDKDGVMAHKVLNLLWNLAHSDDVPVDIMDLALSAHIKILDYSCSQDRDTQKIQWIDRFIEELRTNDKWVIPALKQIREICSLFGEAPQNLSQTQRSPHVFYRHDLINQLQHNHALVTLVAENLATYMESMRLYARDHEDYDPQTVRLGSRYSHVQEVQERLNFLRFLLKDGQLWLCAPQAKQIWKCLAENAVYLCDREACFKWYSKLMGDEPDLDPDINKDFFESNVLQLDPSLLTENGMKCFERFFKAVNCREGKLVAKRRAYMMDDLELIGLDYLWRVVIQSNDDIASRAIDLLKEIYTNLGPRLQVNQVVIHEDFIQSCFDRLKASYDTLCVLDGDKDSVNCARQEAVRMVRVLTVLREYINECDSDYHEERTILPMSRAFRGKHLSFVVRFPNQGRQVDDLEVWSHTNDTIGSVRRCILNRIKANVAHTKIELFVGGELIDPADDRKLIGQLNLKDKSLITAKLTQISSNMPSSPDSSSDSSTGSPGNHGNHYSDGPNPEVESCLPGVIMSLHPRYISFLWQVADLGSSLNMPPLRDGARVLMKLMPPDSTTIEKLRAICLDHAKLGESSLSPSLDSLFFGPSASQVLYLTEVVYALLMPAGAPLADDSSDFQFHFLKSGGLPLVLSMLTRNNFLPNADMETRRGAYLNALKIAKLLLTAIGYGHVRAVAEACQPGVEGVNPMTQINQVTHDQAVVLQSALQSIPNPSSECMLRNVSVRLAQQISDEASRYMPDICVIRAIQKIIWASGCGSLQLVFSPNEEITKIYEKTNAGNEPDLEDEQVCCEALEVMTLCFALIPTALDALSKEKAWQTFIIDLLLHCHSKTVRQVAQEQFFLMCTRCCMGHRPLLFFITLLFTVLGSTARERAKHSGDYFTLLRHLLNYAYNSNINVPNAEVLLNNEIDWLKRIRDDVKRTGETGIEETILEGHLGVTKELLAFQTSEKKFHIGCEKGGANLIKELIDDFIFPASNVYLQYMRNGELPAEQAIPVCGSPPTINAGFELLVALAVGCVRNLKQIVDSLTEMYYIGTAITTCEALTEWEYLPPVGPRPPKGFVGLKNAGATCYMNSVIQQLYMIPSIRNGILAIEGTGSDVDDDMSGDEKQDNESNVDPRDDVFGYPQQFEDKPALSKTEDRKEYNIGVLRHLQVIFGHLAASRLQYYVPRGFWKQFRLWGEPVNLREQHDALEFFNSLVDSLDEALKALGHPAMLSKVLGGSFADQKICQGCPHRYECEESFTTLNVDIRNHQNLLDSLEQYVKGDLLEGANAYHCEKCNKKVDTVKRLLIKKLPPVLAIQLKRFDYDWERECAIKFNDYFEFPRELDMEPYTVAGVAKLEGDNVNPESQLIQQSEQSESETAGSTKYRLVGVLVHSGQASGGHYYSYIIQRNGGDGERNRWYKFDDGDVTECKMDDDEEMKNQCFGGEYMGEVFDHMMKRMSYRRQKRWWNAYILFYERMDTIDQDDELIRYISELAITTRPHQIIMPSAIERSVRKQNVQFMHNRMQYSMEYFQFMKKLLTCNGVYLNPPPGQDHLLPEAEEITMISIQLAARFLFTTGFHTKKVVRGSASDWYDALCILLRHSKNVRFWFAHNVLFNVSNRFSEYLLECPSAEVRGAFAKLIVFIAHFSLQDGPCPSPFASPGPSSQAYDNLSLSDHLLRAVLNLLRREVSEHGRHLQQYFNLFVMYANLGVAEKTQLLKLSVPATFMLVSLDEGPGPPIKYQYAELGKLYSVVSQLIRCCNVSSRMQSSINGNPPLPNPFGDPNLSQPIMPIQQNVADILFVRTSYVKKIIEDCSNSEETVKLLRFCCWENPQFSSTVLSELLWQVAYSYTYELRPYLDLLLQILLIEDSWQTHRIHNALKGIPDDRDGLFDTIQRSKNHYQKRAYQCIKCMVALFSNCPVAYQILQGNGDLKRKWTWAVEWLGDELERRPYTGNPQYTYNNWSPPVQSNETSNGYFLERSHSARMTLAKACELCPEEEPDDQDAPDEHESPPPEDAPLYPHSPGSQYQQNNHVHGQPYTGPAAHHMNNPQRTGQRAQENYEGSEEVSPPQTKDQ
UniProt P51784, sequence (P51784 whole entry): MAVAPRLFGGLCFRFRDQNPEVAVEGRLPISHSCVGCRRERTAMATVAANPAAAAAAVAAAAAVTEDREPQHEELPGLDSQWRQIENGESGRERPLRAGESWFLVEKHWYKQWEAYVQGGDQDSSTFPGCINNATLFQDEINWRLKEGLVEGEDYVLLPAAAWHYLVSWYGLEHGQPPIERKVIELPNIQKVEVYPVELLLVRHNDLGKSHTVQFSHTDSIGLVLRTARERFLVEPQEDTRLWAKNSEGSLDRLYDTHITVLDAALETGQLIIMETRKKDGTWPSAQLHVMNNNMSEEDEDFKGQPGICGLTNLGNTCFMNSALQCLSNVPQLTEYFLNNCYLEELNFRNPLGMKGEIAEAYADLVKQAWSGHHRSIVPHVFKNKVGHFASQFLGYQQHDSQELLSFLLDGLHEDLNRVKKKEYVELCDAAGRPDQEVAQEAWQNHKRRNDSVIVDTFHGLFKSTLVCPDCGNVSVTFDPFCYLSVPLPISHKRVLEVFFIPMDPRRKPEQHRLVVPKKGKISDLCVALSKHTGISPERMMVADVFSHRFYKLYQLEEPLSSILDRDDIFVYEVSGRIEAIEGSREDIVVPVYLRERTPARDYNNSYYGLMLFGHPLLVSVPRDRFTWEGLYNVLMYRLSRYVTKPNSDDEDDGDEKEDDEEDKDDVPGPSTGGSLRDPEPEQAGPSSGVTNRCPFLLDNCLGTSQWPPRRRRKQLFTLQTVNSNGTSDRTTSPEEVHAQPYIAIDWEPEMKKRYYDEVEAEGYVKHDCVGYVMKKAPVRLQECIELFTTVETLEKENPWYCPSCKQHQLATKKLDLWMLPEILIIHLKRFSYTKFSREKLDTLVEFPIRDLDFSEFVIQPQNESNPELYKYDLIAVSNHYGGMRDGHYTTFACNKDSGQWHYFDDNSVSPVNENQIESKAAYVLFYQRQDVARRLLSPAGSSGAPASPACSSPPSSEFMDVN

Cc1cnc2[nH]cc(CCNC(=O)CCl)c2c1
inactive: USP9X -0.0941 | UniProt O00487 0.0974 | UniProt O00507 -0.277 | UniProt P51784 0.0378 | UniProt Q5T2D3 -0.197 | UniProt Q8TE49 -0.5 | UniProt Q9P2H5 0.0093 | UniProt Q9UGI0 -0.444 | YOD1 -0.097
